pPAFAH FP inh = pPAFAH (human) enzyme inhibition | AID 463082 | inhibition, % at 3.39 µM | actives 1.5% (n = 330,000) | recombinant pPAFAH, FP-rhodamine probe fluorescence polarization;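 active = inhibition above the mean inhibition across the screen plus 3 SD, cut at about 25% in these data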;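 note: inhibitors block binding of the rhodamine activity-based probe so polarization drops; 0% = enzyme with DMSO and 100% = wells lacking pPAFAH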
PAFAH1B3 inh = inhibitors of human PAFAH1B3; Q15102; recombinant PAFAH1B3, FP-rhodamine probe, fluorescence polarization; inhibition, % at 3.39 µM; actives 0.28% (n = 340,000); AID 492972;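 active = inhibition above the screen-wide average of all tested compounds plus 3 SD, cut at about 25% in these data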;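 note: 0% = enzyme with DMSO only and 100% = wells lacking PAFAH1B3 protein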
HTRA1 inh = blocks human HTRA1 serine peptidase | actives 0.5% (n = 340,000) | Q92743 | AID 504803 | inhibition, % at 5.96 µM | recombinant HTRA1, FP-rhodamine activity-based probe, fluorescence polarization; in the data active = inhibition above about 36%;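 note: 0% = enzyme with DMSO and 100% = wells lacking enzyme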
DAGLB inhibitor = blocks human DAGLB lipase activity; Q8NCG7; HEK293T DAGLB membrane lysate, EnzChek fluorogenic substrate; inhibition, % at 5.17 µM; actives 0.059% (n = 340,000); in the data active = inhibition above about 34%;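 note: 0% = enzyme with vehicle and 100% = wells lacking enzyme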
Target sequence (Q8NCG7 whole entry, looked up): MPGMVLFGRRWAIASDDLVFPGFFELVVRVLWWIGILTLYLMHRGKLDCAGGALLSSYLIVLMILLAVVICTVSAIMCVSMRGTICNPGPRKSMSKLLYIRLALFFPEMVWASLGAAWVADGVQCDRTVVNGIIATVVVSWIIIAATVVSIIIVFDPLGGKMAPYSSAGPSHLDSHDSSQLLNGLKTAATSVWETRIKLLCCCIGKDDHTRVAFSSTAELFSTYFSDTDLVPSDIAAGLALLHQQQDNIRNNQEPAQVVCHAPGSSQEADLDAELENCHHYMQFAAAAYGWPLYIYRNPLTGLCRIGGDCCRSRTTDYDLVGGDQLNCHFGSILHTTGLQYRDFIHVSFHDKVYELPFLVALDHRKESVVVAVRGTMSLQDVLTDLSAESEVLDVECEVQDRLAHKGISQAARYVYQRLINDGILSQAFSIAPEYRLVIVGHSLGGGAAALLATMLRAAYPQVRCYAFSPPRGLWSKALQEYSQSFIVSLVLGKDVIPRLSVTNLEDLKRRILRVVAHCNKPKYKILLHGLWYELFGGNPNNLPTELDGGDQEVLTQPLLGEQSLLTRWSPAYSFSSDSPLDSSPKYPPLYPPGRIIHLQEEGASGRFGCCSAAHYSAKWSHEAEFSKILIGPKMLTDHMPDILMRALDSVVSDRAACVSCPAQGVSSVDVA
PAFAH1B2 inh = blocks human PAF acetylhydrolase 1b catalytic subunit 2; P68402; recombinant PAFAH1B2, FP-rhodamine activity probe, fluorescence polarization; inhibition, % at 3.39 µM; actives 1.2% (n = 340,000); AID 492953;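 active = inhibition above the mean of all tested compounds plus 3 SD, cut at about 24% in these data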;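 note: 0% = enzyme with DMSO and 100% = wells lacking PAFAH1B2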
PAFAH2 inh = inhibitors of human PAFAH2 | Q99487 | recombinant PAFAH2, FP-rhodamine activity probe, fluorescence polarization | inhibition, % at 3.39 µM | actives 0.99% (n = 340,000) | AID 492956;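 active = inhibition above the mean over all tested compounds plus 3 SD, cut at about 30% in these data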;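 note: inhibitors block probe labeling of enzyme so polarization drops; 0% = enzyme with DMSO and 100% = wells lacking PAFAH2 protein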
The depositor's hits bear a star; · = no result shown. Sampled rows, rich in hits. Any-hit rate of the full collection: about 2.8%.

SMILES	pPAFAH FP inh	PAFAH1B3 inh	HTRA1 inh	DAGLB inhibitor	PAFAH1B2 inh	PAFAH2 inh
O=c1c2c(nc3n1CCCCC3)-c1ccccc1CC21CCCC1	2	-1	-8	-11	28*	-1
Nc1c(Cl)cc(-c2[nH]c3cc(C(=O)NCCO)ccc3c(=O)c2O)cc1Cl	19	36*	33	3	26*	-27
Cc1ccc(C(=O)NNc2cc(N3CCCC3)nc(N3CCCC3)n2)cc1	32*	·	·	·	·	·
Cc1ccc(S(=O)(=O)Nc2ccccc2-c2ccccc2NS(=O)(=O)c2ccc(C)cc2)cc1	25*	-6	-66	15	59*	10
Cc1c(Br)c(=O)oc2c(Br)c(O)ccc12	1	7	1	2	2	4
CC(C)(C)c1ccc(OCc2ccc(C(=O)N3CCOCC3)o2)cc1	4	4	-2	-1	-1	-1
Cc1ccc(S(=O)(=O)Nc2ccccc2C(=O)Nc2nc(-c3ccc(F)cc3)cs2)cc1	25*	-2	-91	13	2	0
CCOc1ncccc1C(=O)OCC(=O)Nc1c(C)cc(C)cc1C	26*	3	6	-6	5	34*
O=C(Nc1ccc2ccccc2c1)C(=O)C1C(=O)Nc2ccccc21 (stereo not drawn)	7	·	·	·	·	·
Cc1ccc(S(=O)(=O)c2cc3ccccc3oc2=O)cc1	3	10	2	2	-1	1
Cc1ccc(C)c(NS(=O)(=O)c2ccc3[nH]c(=O)[nH]c3c2)c1	11	5	3	1	2	-9
O=C(CCNS(=O)(=O)c1ccc(Br)cc1)NCCCSc1ccccc1	7	1	-1	-10	26*	6
Cc1ccc(C)c(-n2nnc3ccccc3c2=O)c1	·	·	6	-5	·	·
CCOC(=O)Cc1ccc(NCc2ccc(Cl)cc2)cc1	3	10	5	-4	24*	0
CCc1cc(/C(Cc2ccc3ccccc3n2)=N\O)c(O)cc1O	20	41*	25	-2	24	17
CCOC(=O)C1CCC/C1=N\NC(=O)CN(c1cc(OC)ccc1OC)S(=O)(=O)c1ccccc1 (stereo not drawn)	3	10	-38	-1	7	4
NC(=O)C1CCN(C2=C(NS(=O)(=O)c3ccc(Br)cc3)C(=O)c3ccccc3C2=O)CC1	8	8	7	24	11	8
CC(CCc1ccccc1)NC(=O)COC(=O)c1ccc([N+](=O)[O-])cc1 (stereo not drawn)	11	14	-3	-1	6	1
CC1c2cccn2CCN1S(=O)(=O)c1ccccc1 (stereo not drawn)	7	10	0	-2	7	10
Cc1ccc(/C(N)=N/OC(=O)c2cccs2)cc1	3	5	-13	-12	0	4
CCC(=O)N1CCc2cc(S(=O)(=O)NC(Cc3ccccc3)C(=O)O)ccc21 (stereo not drawn)	28*	2	2	0	-1	8
c1coc(C2Nc3cccc4cccc(c34)N2)c1	26*	·	·	·	·	·
C=CCOc1ccc(C(=O)Nc2ncn[nH]2)cc1	2	8	5	3	2	0
CC(Sc1n[nH]c(-c2ccccc2F)n1)C(=O)Nc1ccc(S(N)(=O)=O)cc1 (stereo not drawn)	1	11	8	-1	-2	0
O=C(COC(=O)Cc1ccc(Cl)cc1)NC1CCCC1	26*	1	0	-3	9	12
CC(=O)Cc1nsc(NC(=O)c2ccc(COc3ccccc3)o2)n1	27*	-4	2	2	2	-9
[O-][n+]1c2ccccc2cc2ccccc21	8	2	3	0	7	-4
Fc1ccc(CNn2cnnc2SCc2ccc(F)cc2)cc1	8	6	0	1	16	0
Cc1cc(-c2csc(NCc3ccccc3)n2)c(C)n1C	·	1	37*	12	0	13
CC(=O)NC12CC3CC(C1)CC(C(=O)Nc1c(C)n(C)n(-c4ccccc4)c1=O)(C3)C2	-1	8	3	2	10	-3

High-throughput results from PubChem BioAssay.
